Consider 40 compounds from PubChem BioAssay (NCI).

Several values for one entry are separate records, joined by “and”; a condition that tells them apart may be missing. Equal entries are not always repeated. This is part of a sample that, as a whole, favours compounds with a hit. Of some 79,000 tested, about 15% had one in any assay. Activity calls are given as the source filed them. Cut-off read from the data, not from the text of the source: active = growth inhibition above about 70%; inactive = the rest.

A short description of this test: NCI Yeast Anticancer Drug Screen. Data for the mlh1 rad18 strain (AID 175). To be noted: S. cerevisiae mlh1 rad18 strain growth inhibition, hits give high values; at 50.0 µM unless noted. As to the method:
Growth inhibition of yeast strains with defined genetic alterations is measured as a screen for potential anti-cancer activity. Selected strains with alterations in DNA damage repair or cell cycle control were exposed to compounds and growth inhibition was measured relative to vehicle treated controls. The strain used in this assay is mlh1 rad18
Regarding `O/N=C/c1ccco1`, the growth inhibition was 16.1% (inactive).

Take `CCCCN(C#N)CCCC`: the growth inhibition is -32% (inactive).

Turning to `O=C1CCCC/C1=C/C=C/c1ccccc1`, the growth inhibition is 6.75% (inactive).

On to `CCCCCCCCCCCCCCCCCCCCCCCCCCBr`, for which the growth inhibition was 11.7% (inactive).

As for `COS(=O)(=O)CC(O)(c1ccccc1)c1ccccc1`, the growth inhibition is 6.05% (inactive).

On to `Cc1cc(C(=O)O)cc(C)c1N(C)C=O`, for which the growth inhibition is 4.45% (inactive).

Take `CCOC(=O)C(C)N1C(=O)c2ccccc2C1=O` (stereo not given): the growth inhibition was 0.55% (inactive).

As for `Oc1cccnc1Cl`, the growth inhibition was 2.5% (inactive).

As for `C/C(=N\NS(=O)(=O)c1c(C)cc(C)cc1C)c1ccc[n+]([O-])n1`, the growth inhibition was -6.7% (inactive).

Take `C=C(C)C1CC[C@@](C)(O)[C@H](C#N)C1` (stereo not given in full): the growth inhibition was -44% (inactive).

With `CC(=O)OCC(OC(C)=O)C(OC(C)=O)C(/C=N/N(C(C)=O)S(=O)(=O)c1ccc(/C=C2\NC(=O)NC2=O)cc1)OC(C)=O` (stereo not given), the growth inhibition was -25.6% (inactive).

Turning to `S=C(NC1CCCCC1)SSSC(=S)NC1CCCCC1`, the growth inhibition was 6.8% (inactive).

With `COc1cc2ccc(Cc3nccc4cc(OC)c(OC)cc34)cc2cc1OC`, the growth inhibition is 98.2% (active).

For the compound `Cc1cccc2c(N3CCN(c4ccccc4)CC3)c3c(nc12)CCCCC3`, the growth inhibition was -2.7% (inactive).

Consider `CCOC(=O)c1ccc(N/C(C)=C/C(=O)OC)cc1`, for which the growth inhibition is 3.55% (inactive).

Regarding `CCc1ccccc1NC(=O)C(=O)CC(=O)c1sc(Nc2ccccc2Cl)nc1C`, the growth inhibition is 15.1% (inactive).

As to `CC(C)OC(=O)C(O)c1ccccc1` (stereo not given), the growth inhibition is 8.2% (inactive).

With `CCCNC(=O)Oc1ccccc1C(=O)NCO`, the growth inhibition was -6.4% (inactive).

For `Cc1cc([N+](=O)[O-])cc(Br)c1N`, the growth inhibition was 25.4% (inactive).

On to `CCC(C)C(O)C(C)C` (stereo not given), for which the growth inhibition is 21.8% (inactive).

Consider `CCOC(=O)c1cc([N+](=O)[O-])cnc1C`, for which the growth inhibition is 2.4% (inactive).

Regarding `c1ccc(CN(Cn2cccn2)Cn2cccn2)nc1`, the growth inhibition was 34.8% (inactive).

`CC(C)C(=O)NS(=O)(=O)c1ccccc1`: the growth inhibition is -27.9% (inactive).

In the case of `CN(C)C(C#CCO)c1ccccc1` (stereo not given), the growth inhibition was 4.8% (inactive).

In the case of `COC1OC(CO)C(O)C(O)C1OS(=O)(=O)c1ccc(C)cc1` (stereo not given), the growth inhibition was -13.2% (inactive).

With `COC1OC(COS(=O)(=O)c2ccc(C)cc2)C(OS(=O)(=O)c2ccc(C)cc2)C(OS(=O)(=O)c2ccc(C)cc2)C1OS(=O)(=O)c1ccc(C)cc1` (stereo not given), the growth inhibition is 18.6% (inactive).

Regarding `CC(=O)OC(C(=O)NNC(=O)OC(C)(C)C)c1ccccc1` (stereo not given), the growth inhibition was -29.2% (inactive).

In the case of `CCOC(=O)c1c(C)nc(C)c(C(=O)OCC)c1-c1ccc(N(C)C)cc1`, the growth inhibition was 4.05% (inactive) and 5.25% (inactive).

Regarding `CCOC(=O)c1c2ccc(/C=C/C(=O)OC)ccc-2c(C(=O)OCC)c1N`, the growth inhibition was -4.35% (inactive).

Turning to `O=CNNc1nn2cnnc2c2ccccc12`, the growth inhibition was 9.6% (inactive).

On to `O=C(O)CCCCCCCC(=O)O`, for which the growth inhibition is 27.2% (inactive).

As to `CCCC(=O)CC(=O)C(F)(F)F.CCCC(=O)CC(=O)C(F)(F)F.CCCC(=O)CC(=O)C(F)(F)F.[Er]`, the growth inhibition is 50.1% (inactive).

`CCOc1ccc(/C=C(\C(=O)c2ccccc2)S(=O)(=O)c2ccc(OC)cc2)cc1OC`: the growth inhibition is 57% (inactive).

On to `CN(C)c1ccc(S(=O)(=O)OC2C(C3COC(C)(C)O3)OC3OC(C)(C)OC32)cc1` (stereo not given), for which the growth inhibition is 4.7% (inactive).

For the compound `CCOC(=O)CCN(CCC(=O)OCC)N(C)C`, the growth inhibition was 2.8% (inactive).

Turning to `CCCCCCCc1nc(CCCCCCC)nc(CCCCCCC)n1`, the growth inhibition was 12.6% (inactive).

Consider `COc1ccc(N(C(=O)NCCO)c2ccccc2)cc1`, for which the growth inhibition is 26.7% (inactive).

`CCOC(=O)c1sc(SC)nc1NC(=O)c1ccccc1`: the growth inhibition was -33.2% (inactive).

`CCCCCCCCSC(=N)N`: the growth inhibition was 10.7% (inactive).

As for `COc1ccc(N2C(=O)C/C(=C/c3ccc(C(C)C)cc3)C2=O)cc1`, the growth inhibition is 9.15% (inactive).
